{
  "source": "PubChem BioAssay AID489018",
  "about": "(Southern Research Specialized Biocontainment Screening …, 2010)",
  "note": "Screen size: about 2,300 compounds; about 350 (15%) were called active. No rule for the calls is given here. A selection follows. A call without a number means that no potency is given here. Potency and affinity values are given separately.",
  "data": [
    {"assay": "HepG2 cell cytotoxicity, dose response, cytotoxicity control for non-replicating M. tuberculosis project (AID 489018);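 also: HepG2 human liver cells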", "conditions": "series mostly up to 20 µM", "values": [
      {"smiles": "CCCCCn1nnc2c(=O)oc3ccccc3c21", "outcome": "inactive"},
      {"smiles": "Cc1cc(=O)[nH]c(-n2nc(C)cc2C)n1", "outcome": "inactive"},
      {"smiles": "O=C(Nc1ccc(-c2nc3ccccc3c(=O)o2)cc1)c1ccco1", "outcome": "inactive"},
      {"smiles": "COc1ccc(C(C)NC(=O)CCc2ccccc2)cc1", "note": "(stereo not given)", "outcome": "inactive"},
      {"smiles": "Cc1cc(OCCOCCNCc2ccccc2)ccc1C(C)C", "outcome": "inactive"},
      {"smiles": "COc1ccc(C(O)CNc2ccc(C)cc2)cc1", "note": "(stereo not given)", "outcome": "inactive"},
      {"smiles": "CC(C)Oc1ccc(CNC(=O)Oc2ccccc2)cc1", "outcome": "inactive"},
      {"smiles": "Cn1c(CNc2ccccc2O)nc2ccccc21", "outcome": "inactive"},
      {"smiles": "CCCCN1CCC(O)(c2ccccc2)C(C(=O)c2ccccc2)C1", "note": "(stereo not given)", "outcome": "inactive"},
      {"smiles": "O=C(Nc1ccccc1F)c1ccc([N+](=O)[O-])s1", "outcome": "inactive"},
      {"smiles": "CCOc1ccc(OCc2ccc(C(=O)OCc3ccccn3)o2)cc1", "outcome": "inactive"},
      {"smiles": "Cc1ccc(-c2nc3ccccn3c2Nc2ccccc2)o1", "outcome": "inactive"},
      {"smiles": "CCc1ccc(NC(=O)C(=O)NNC(=O)c2cccc(OC)c2)cc1", "outcome": "inactive"},
      {"smiles": "Cc1ccc(NCCC(=O)c2cccs2)cc1", "outcome": "inactive"},
      {"smiles": "CC1(C(=O)OCC(=O)Nc2nnc(-c3ccccc3)o2)CC1(Cl)Cl", "note": "(stereo not given)", "outcome": "inactive"},
      {"smiles": "O=C(COc1ccc(Cl)cc1)Nc1ccc(Cl)cn1", "outcome": "inactive"},
      {"smiles": "Cn1c(=O)c(Oc2ccc(Cl)cc2)c(O)c2ccccc21", "outcome": "inactive"},
      {"smiles": "CC1CCCN(CCCOc2ccc([N+](=O)[O-])cc2)C1", "note": "(stereo not given)", "outcome": "inactive"},
      {"smiles": "Cc1ccccc1OCCNc1cc(N2CC(C)NC(C)C2)ccc1[N+](=O)[O-]", "note": "(stereo not given)", "outcome": "inactive"},
      {"smiles": "CCOc1ccc(-c2cc(CCCC(=O)NCCC(C)C)no2)cc1", "outcome": "inactive"},
      {"smiles": "Cc1ccc(C2=N/C(=C\\c3cccnc3)C(=O)O2)cc1", "outcome": "inactive"},
      {"smiles": "O=C1OC(/C=C/c2ccccc2)=NC/1=C\\c1cccnc1", "outcome": "inactive"},
      {"smiles": "COc1ccc(-c2cc(=O)oc(-c3cccc(C)c3)n2)cc1", "outcome": "inactive"},
      {"smiles": "O=C(CCC1CCCC1)Nc1ccc(Br)cn1", "outcome": "inactive"},
      {"smiles": "CCOC(=O)c1sc2nc(CSc3ccccc3)nc(NCCN(C)C)c2c1C", "outcome": "inactive"},
      {"smiles": "Cc1cc(C)n(-c2nc(NCCCO)c3c4c(sc3n2)CCCC4)n1", "outcome": "inactive"},
      {"smiles": "CC1=C/C(=N\\OS(=O)(=O)c2ccccc2)C(C)=CC1=O", "outcome": "inactive"},
      {"smiles": "O=C1CSC(=S)N1Cc1cccnc1", "outcome": "inactive"},
      {"smiles": "COc1cccc(C(=O)OCn2nnc3ccccc3c2=O)c1OC", "outcome": "inactive"},
      {"smiles": "O=C(OCn1nnc2ccccc2c1=O)c1ccc(Br)o1", "outcome": "inactive"},
      {"smiles": "O=[N+]([O-])c1ccc(-c2nc3ccc([N+](=O)[O-])cc3[nH]2)cc1", "outcome": "inactive"},
      {"smiles": "c1ccc(-c2nc3c(ccc4ccccc43)[nH]2)nc1", "outcome": "inactive"},
      {"smiles": "CCOC(=O)CNCCC(=O)c1ccc(Br)cc1", "outcome": "inactive"},
      {"smiles": "COc1cc(OC)c2c(OC)cccc2n1", "outcome": "inactive"},
      {"smiles": "CCN1CCN(c2ccc(S(=O)(=O)N3CCCCC3)cc2NC(=O)c2ccc([N+](=O)[O-])s2)CC1", "outcome": "inactive"},
      {"smiles": "C/C(=N/NC(=O)c1cc2ccccc2cc1O)C1C(=O)c2ccccc2C1=O", "outcome": "inactive"},
      {"smiles": "CCN(CC)c1ccc2cc(C(=O)NCc3ccc(F)cc3)c(=N)oc2c1", "outcome": "inactive"},
      {"smiles": "COCCSc1nnc(NC(=O)CCS(=O)(=O)Cc2ccccc2)s1", "outcome": "inactive"},
      {"smiles": "CCC(C)n1nnc2c(=O)oc3ccccc3c21", "note": "(stereo not given)", "outcome": "inactive"},
      {"smiles": "O=C(Nc1ncc([N+](=O)[O-])s1)c1cccs1", "outcome": "inactive"}
    ]}
  ]
}
